# Results published in the supplement of paper PMC8728848.
# Many of the other results were omitted from the sample, so the strongest signals are more common in it than they were.
# B1: Tulipa lectin C-1 (Tulipa hybrid) (protein)
# chain: MGMALVVALAVALASTVAGQQNVLLSGNTLANEESLSYGSVKFIMQNDCNLVLYGGGFQSNTASNGKKCTLTLNNNGHLIINDGLTGRVVWRNSNAQNPVGRYAAVLRPAPGTADVAIYGPAIWSTNDEFSYQESGVVPHKLGRETPNLPRMQNLLFSGQTLYGTDGMLSSNDGSTTFELSKCQLSLSLGNEVKWKVAPTVENGKENYCHVRLDHRGHLSLLNDDNVVLFRSIPTNGVEPPIGDYVLIVEKGAGYIYGPPIWNTYDNRRYKVASA
# B2: EULS2 M3 (Oryza sativa) (protein)
# chain: MVYCRANPNYAMTARNGAVVLAPANPKDEYQHWIKDMRWSTSIKDEEGYPAFALVNKATGQAIKHSLGQSHPVRLVPYNPEVMDESVLWTESRDVGNGFRCIRMVNNIYLNFDAFHGDKYHGGVRDGTDIVLWKLCEGDSLRWKIQPYYILEQKLISEEDLNSAVDHHHHHH
# Experiments:
# Test in all cases: glycan array binding signal (z-score within array); higher = stronger binding
# Conditions in all cases: glycan notation: IUPAC condensed, linker removed
# [1] = target: Fuc(a1-2)Gal(b1-4)GlcNAc(b1-3)Gal(b1-4)GlcNAc
# Method in brief: (§1)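 Negative Z-scores can be read as non-binding. The Z-score is calculated within each array and then averaged across arrays of one protein sequence at different concentrations or buffers and across linkers. Arrays, 3228 in all, were curated from the Consortium for Functional Glycomics database and kept only where the protein sequence was available.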
# [2] = target: Gal(b1-3)GalNAc(b1-3)Gal(b1-4)Glc
# Method in brief: as §1
# [3] = target: Gal(b1-4)GlcNAc(b1-2)Man(a1-3)[Gal(b1-4)GlcNAc(b1-2)Man(a1-6)]Man(b1-4)GlcNAc(b1-4)GlcNAc
# Method in brief: as §1
# [4] = target: GlcNAc(b1-2)Man(a1-3)[GlcNAc(b1-2)Man(a1-6)]Man(b1-4)GlcNAc(b1-4)GlcNAc
# Method in brief: as §1
# [5] = target: GlcNAc(b1-3)Gal(b1-4)GlcNAc
# Method in brief: as §1
# [6] = target: Man(a1-2)Man(a1-3)[Man(a1-3)[Man(a1-6)]Man(a1-6)]Man(b1-4)GlcNAc(b1-4)GlcNAc
# Method in brief: as §1
# [7] = target: Man(a1-3)[Man(a1-6)]Man(b1-4)GlcNAc(b1-4)GlcNAc
# Method in brief: as §1
# [8] = target: Neu5Ac(a2-6)Gal(b1-4)GlcNAc(b1-2)Man(a1-3)[Neu5Ac(a2-6)Gal(b1-4)GlcNAc(b1-2)Man(a1-6)]Man(b1-4)GlcNAc(b1-4)GlcNAc
# Method in brief: as §1
# [9] = target: Neu5Ac(a2-6)Gal(b1-4)GlcNAc(b1-3)Gal(b1-4)[Fuc(a1-3)]GlcNAc(b1-3)Gal(b1-4)[Fuc(a1-3)]GlcNAc
# Method in brief: as §1
# [10] = target: Neu5Ac(a2-6)GalNAc(b1-4)GlcNAc
# Method in brief: as §1
# [11] = target: Kdn(a2-3)Gal(b1-4)[Fuc(a1-3)]GlcNAc
# Method in brief: as §1
# Kdn(a2-6)Gal(b1-4)GlcNAc = target: Kdn(a2-6)Gal(b1-4)GlcNAc
# Method in brief: as §1
# Man(b1-4)GlcNAc = target: Man(b1-4)GlcNAc
# Method in brief: as §1
# Neu5Ac(a2-3)Gal = target: Neu5Ac(a2-3)Gal
# Method in brief: as §1
# [12] = target: Neu5Ac(a2-3)Gal(b1-4)GlcNAc(b1-2)Man(a1-3)[GlcNAc(b1-4)][Neu5Ac(a2-3)Gal(b1-4)GlcNAc(b1-2)Man(a1-6)]Man(b1-4)GlcNAc(b1-4)GlcNAc
# Method in brief: as §1
# [13] = target: Neu5Ac(a2-3)Gal(b1-4)GlcNAc(b1-3)Gal(b1-4)GlcNAc(b1-6)[Gal(b1-3)]GalNAc
# Method in brief: as §1
# [14] = target: Neu5Ac(a2-3)Gal(b1-4)GlcNAc(b1-3)GalNAc
# Method in brief: as §1
# [15] = target: Neu5Ac(a2-3)Gal(b1-4)[Fuc(a1-3)]GlcNAc(b1-3)Gal
# Method in brief: as §1
# Neu5Ac(a2-3)GalNAc = target: Neu5Ac(a2-3)GalNAc
# Method in brief: as §1
# [16] = target: Neu5Ac(a2-6)Gal(b1-4)GlcNAc(b1-2)Man(a1-3)[Neu5Ac(a2-3)Gal(b1-4)GlcNAc(b1-2)Man(a1-6)]Man(b1-4)GlcNAc(b1-4)GlcNAc
# Method in brief: as §1
# Neu5Ac(a2-6)GalNAc = target: Neu5Ac(a2-6)GalNAc
# Method in brief: as §1
# [17] = target: Neu5Ac(a2-8)Neu5Ac(a2-3)Gal(b1-3)GalNAc(b1-4)[Neu5Ac(a2-3)]Gal(b1-4)Glc
# Method in brief: as §1
# [18] = target: Neu5Ac(a2-8)Neu5Ac(a2-8)Neu5Ac(a2-8)Neu5Ac(a2-3)[GalNAc(b1-4)]Gal(b1-4)Glc
# Method in brief: as §1
# [19] = target: Neu5Gc(a2-3)Gal(b1-4)GlcNAc
# Method in brief: as §1
binder,measurement,setting,value
B1,glycan array binding signal (z-score),[1],-0.2
same,glycan array binding signal (z-score),[2],-0.226
same,glycan array binding signal (z-score),[3],5.37
same,glycan array binding signal (z-score),[4],4.39
same,glycan array binding signal (z-score),[5],-0.23
same,glycan array binding signal (z-score),[6],-0.179
same,glycan array binding signal (z-score),[7],4.98
same,glycan array binding signal (z-score),[8],5.26
same,glycan array binding signal (z-score),[9],-0.093
same,glycan array binding signal (z-score),[10],-0.003
B2,glycan array binding signal (z-score),[11],0.28
same,glycan array binding signal (z-score),Kdn(a2-6)Gal(b1-4)GlcNAc,-0.599
same,glycan array binding signal (z-score),Man(b1-4)GlcNAc,0.117
same,glycan array binding signal (z-score),Neu5Ac(a2-3)Gal,-1.29
same,glycan array binding signal (z-score),[12],-0.414
same,glycan array binding signal (z-score),[13],-0.345
same,glycan array binding signal (z-score),[14],-0.286
same,glycan array binding signal (z-score),[15],0.557
same,glycan array binding signal (z-score),Neu5Ac(a2-3)GalNAc,-0.085
same,glycan array binding signal (z-score),[16],-0.391
same,glycan array binding signal (z-score),Neu5Ac(a2-6)GalNAc,-0.8
same,glycan array binding signal (z-score),[17],1.61
same,glycan array binding signal (z-score),[18],-0.424
same,glycan array binding signal (z-score),[19],0.145
